According to PubChem BioAssay AID1259418 (Broad Institute, 2018):
Screen size: about 3,400 compounds; about 840 (25%) were called active. Not shown: some 11% with an inconclusive outcome. These entries were drawn from the full list. Potency and affinity values are given separately. A number with no mark means an inactive call.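 How the source made its calls: active means fitted half-maximal concentration of signal decrease at or below twice the sample's top tested concentration; inconclusive means flat curve between -70 and -30 percent, or poor fit; inactive means flat within 30 percent, signal rise, or potency above limit.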

Experiment: T. gondii growth inhibition with IFN-gamma, dose response, cell-based, ME49Luc, HeLa, luciferase, 72 h (AID 1259418)
Settings: T. gondii ME49Luc in IFN-y HeLa, hits give low values, -100% = high-dose IFN-γ control wells; at 19.5 µM unless noted

Structure (SMILES)	max activity
COc1ccc(-c2nc(NC(C)CCc3ccccc3)c3ccccc3n2)cc1 (centres undefined)	13.7%
CCOc1ccc(S(=O)(=O)N2CCc3nc(-c4ccc(OC)cc4)sc3C2)cc1	-25.8% [at 0.16 µM]
Cc1nc(-c2ccc(F)cc2)sc1-c1ccc(SCc2ccccc2F)nn1	-39.8%
Clc1ccc(-c2nc(NCCCN3CCc4ccccc4C3)c3ccccc3n2)cc1	-15.5% [at 0.16 µM]
Cc1nc(OCC(=O)Nc2ccc(F)c(Cl)c2)c2ccccc2n1	21% [at 0.68 µM]
COC(=O)/C=c1\sc2nc(=O)c(C)nn2c1=O	25.1% [at 10 µM]
Cc1nc(-c2ccc(F)cc2)sc1-c1ccc(SCc2ccc(Cl)cc2Cl)nn1	-14.7% [at 5 µM]
Cc1cccc(CSc2ccc(-c3sc(-c4ccc(F)cc4)nc3C)nn2)c1	-11.3% [at 0.35 µM]
Cc1cccc(OCC(=O)Nc2ccc(-c3nc(-c4ccccc4)co3)cc2)c1C	-18.6% [at 2.6 µM]
Cc1ccccc1-c1ccc([C@H]2[C@@H](CO)N3C(=O)CN(C(=O)c4ccncc4)C[C@@H]23)cc1	27.7%
O=C(c1cnccn1)N1CC(=O)N2[C@H](CO)[C@@H](c3ccc(/C=C/c4ccccc4)cc3)[C@H]2C1	28.4%
COc1cccc(-c2ccc([C@@H]3[C@H]4CN(C(=O)c5cccnc5)CC(=O)N4[C@H]3CO)cc2)c1	12.1%
COc1cccc(-c2ccc([C@H]3[C@H](CO)N4C(=O)CN(C(=O)c5cccnc5)C[C@@H]34)cc2)c1	25.9%
Cc1ccccc1-c1ccc([C@@H]2[C@H](CO)N3C(=O)CN(C(=O)c4ccncc4)C[C@@H]23)cc1	29.6%
O=C(CCC1N=C2c3ccccc3N=C(SCc3cc(=O)n4ccccc4n3)N2C1=O)NCc1ccc(F)cc1 (centres undefined)	26.8%
COc1ccc(-c2noc(-c3nnn(Cc4nc(-c5ccccc5OC)oc4C)c3C)n2)cc1OC	11.4% [at 0.16 µM]
COc1ccc(-c2nc3c(s2)CN(C(=O)Nc2ccc(C)cc2)CC3)cc1OC	-13% [at 0.35 µM]
O=C1CCc2cc(S(=O)(=O)NCc3cccn3Cc3ccccc3F)ccc2N1	12.6%
CCOC(=O)CSC1=Nc2ccccc2C2=NC(CCC(=O)NCc3ccc4c(c3)OCO4)C(=O)N12 (centres undefined)	25.7% [at 2.6 µM]
Cc1nc(OCC(=O)Nc2ccc(Cl)c(C(F)(F)F)c2)c2ccccc2n1	27.7% [at 0.35 µM]
COc1ccc(-c2nc3c(s2)CN(C(=O)Nc2cc(C)ccc2OC)CC3)cc1	17%
O=C(c1cnccn1)N1CC(=O)N2[C@H](CO)[C@@H](c3ccc(-c4cccc(F)c4)cc3)[C@H]2C1	46.4%
O=C(c1cnccn1)N1CC(=O)N2[C@H](C1)[C@H](c1ccc(-c3cccc(F)c3)cc1)[C@@H]2CO	32.8%
Cc1oc(-c2cccc(Cl)c2)nc1CN1CCN(C(=O)NC2CCCCC2)CC1	20.5% [at 1.35 µM]
CCOC(=O)Cc1ccc(NC(=O)Nc2ccc(-c3nc(-c4cc(C)ccc4C)co3)cc2)cc1	5.78%

Structure (SMILES)	max activity
O=C(NCCc1csc(-c2ccccc2)n1)[C@H]1CSCN1C(=O)CCc1ccccc1	14.8% [at 5 µM]
Cc1nc(OCC(=O)Nc2cccc(C(F)(F)F)c2)c2ccccc2n1	-11.8% [at 2.6 µM]
CCOc1ccc(N(Cc2nc(-c3cccc(Cl)c3)oc2C)S(=O)(=O)c2cccs2)cc1	19.9%
Cc1cccc(-c2nc(CN(c3ccccc3)S(=O)(=O)c3cccs3)c(C)o2)c1	-12.1% [at 1.35 µM]
Cc1ccc(N(Cc2nc(-c3cccc(C)c3)oc2C)S(=O)(=O)c2cccs2)cc1	-8.42% [at 0.16 µM]
COc1ccc(-c2nc(N3CCCc4ccccc43)c3ccccc3n2)cc1	23.2% [at 10 µM]
O=C(NCCc1ccccc1)Nc1ccc(-c2nc(-c3ccccc3)co2)cc1	87.9%
O=C(CC1Nc2c3ccccc3nc(=S)n2C1=O)NCc1cccc(Cl)c1 (centres undefined)	-20.4% [at 2.6 µM]
COc1ccc(-c2nc(N3CCN(c4ccccn4)CC3)c3ccccc3n2)cc1	-11.1% [at 0.35 µM]
COCC#Cc1ccc([C@H]2[C@H](CO)N3CCCCN(C(=O)NC4CCCC4)C[C@@H]23)cc1	30.1%
Cc1ccc(Nc2nc(N)nc(CN3CCc4ccccc4C3)n2)cc1	19.9% [at 5 µM]
CCc1nc(OCC(=O)Nc2cc(F)ccc2F)c2ccccc2n1	14.2%
COCCn1cc2c(n1)C(CNC(=O)CS(C)(=O)=O)OCC2 (centres undefined)	15.6%
Cc1ccc(C)c(N2CCN(C(=O)c3ccc(-n4nc(C(F)(F)F)c5c4CCCC5)cc3)CC2)c1	-23.2%
O=C(NCc1cccc(Cl)c1)c1ccc(-n2nc(C(F)(F)F)c3c2CCCC3)cc1	-5.33% [at 0.68 µM]
Cc1nc(-c2cccc(-c3noc(C(=O)N4CCC5(CC4)OCCO5)n3)c2)cs1	13.7% [at 2.6 µM]
O=C(c1ccc(Cn2cncn2)cc1)N1CCC(N2CCCCC2)CC1	4.24% [at 10 µM]
Cc1noc(C)c1C1CCCN1C(=O)Cn1nc(C(F)(F)F)c2c1CCCC2 (centres undefined)	-14% [at 0.35 µM]
CCc1nc(-c2ccc(C(=O)N3CCC4(CC3)OCCO4)cc2)cs1	5.55%
COc1ccc(-c2nc(N3CCN(c4cccc(C(F)(F)F)c4)CC3)c3ccccc3n2)cc1	13.5% [at 5 µM]
COc1ccc(-n2ncc3c(Nc4ccc(C)cc4)ncnc32)cc1	28.3% [at 0.68 µM]
Cc1oc(-c2cccc(Cl)c2)nc1CN1CCN(C(=O)NC2CCCC2)CC1	17.3% [at 10 µM]
CCOc1ccc(-c2nc(CN3CCN(C(=O)NC4CCCCC4)CC3)c(C)o2)cc1	-13.3% [at 0.16 µM]
Cc1ccc(-c2nc(CN3CCN(C(=O)NC4CCCCC4)CC3)c(C)o2)cc1	6.38% [at 5 µM]
